About 83,000 compounds went through this panel and 20% of them were active in at least one assay; those are over-represented in the sample as a whole.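 Values shown are percent growth following 48 h exposure of cells in 96-well plates to a single concentration of compound; below 10 was considered active.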 A number with no mark means an inactive call. Activity calls are given as the source filed them.

What all share (assay): NCI-60 one-dose screen, 48 h (100 = growth as untreated, 0 = no growth, -100 = all killed)
What all share (settings): 10 µM unless noted

Experiment [1] relates to DU-145 prostate.
The subject of experiment [2] is K-562 leukemia.
In experiment [3] the test system is MALME-3M melanoma.
The subject of experiment [4] is MDA-MB-231 breast.
Experiment [5] has as its system RXF 393 renal.
Experiment [6] has as its system SF-268 CNS.
Experiment [7] has as its system SF-295 CNS.
Experiment [8] has as its system SF-539 CNS.
Experiment [9] relates to UACC-257 melanoma.
The test system of experiment [10] is M14 melanoma.
Experiment [11] concerns HCT-15 colon.
Experiment [12] relates to HT29 colon.
The subject of experiment [13] is SNB-75 CNS.
Experiment [14] relates to SNB-19 CNS.
Experiment [15] deals with U251 CNS.
In experiment [16] the test system is PC-3 prostate.
Experiment [17] relates to SK-MEL-5 melanoma.
Experiment [18] deals with UACC-62 melanoma.
Experiment [19] relates to LOX IMVI melanoma.
Experiment [20] concerns SK-MEL-28 melanoma.

For the compound `CN1CCN(CC(O)COc2c(Br)c(Br)c(Br)c3c2OC(C)(C)C3)CC1` (stereo not given), the growth in [1] is 89.9%; in [2] it was -16.5% (active); in [3] it was -36.9% (active); in [4] it was 49.7%; in experiment [5], 29.4%; in experiment [6] it was 63.8%. Also, the growth is 38.7% in [7]; 58.3% in experiment [8]; 99.9% in [9]; -53.5% (active) in experiment [10]; 28.7% in [11]; -12.8% (active) in [12]. Moreover, the growth was 90.7% in experiment [13]; 92.7% in [14]; 56.4% in experiment [15]; 53% in [16]; -86% (active) in experiment [17]; -59.5% (active) in experiment [18]. Further, the growth in experiment [19] was 4.05% (active); in experiment [20], -89.2% (active).
Regarding `O=C(O)c1ccc(-n2cc(/C=N/Nc3ccccc3F)c(-c3ccc(O)cc3)n2)cc1`, the growth in experiment [1] is 97%; in experiment [2], 13%; in experiment [3] it was 92.7%; in experiment [4] it was 85.2%; in [5], 92.6%; in [6] it was 78.6%. In addition, the growth was 80.5% in experiment [7]; 85.9% in experiment [8]; 103% in [9]; 73.5% in experiment [10]; 73.1% in experiment [11]; 101% in [12]. The growth in [13] was 82.8%; in experiment [14], 95.2%; in experiment [15], 86.9%; in experiment [16], 74.8%; in experiment [17], 78%; in experiment [18], 46.5%. Moreover, the growth in experiment [19] was 37%; in [20], 97.1%.
Turning to `O=S1(=O)N(CCNc2nccc(-c3c(-c4cccc(O)c4)nc4sccn34)n2)CCN1Cc1ccccc1`, the growth was 74.1% in experiment [1]; 46.1% in [2]; 50.8% in [3]; 52.6% in experiment [4]; 68.6% in experiment [5]; 86% in experiment [6]. Moreover, the growth in experiment [7] is 62.8%; in experiment [8], 63.9%; in experiment [9] it was 37.2%; in experiment [10] it was 28.4%; in [11], 55.7%; in [12], 37%. Besides, the growth in experiment [13] is 70.4%; in [14], 113%; in experiment [15], 69%; in experiment [16], 63%; in experiment [17], 30.6%; in experiment [18], 20.7%. Besides, the growth in [19] was 28.6%; in experiment [20], 60.2%.
As to `O=C1OC(N(Cc2ccc(Cl)cc2)c2ccccc2)c2ccccc21` (stereo not given), the growth was 109% in [1]; 87% in experiment [2]; 104% in experiment [3]; 84.8% in experiment [4]; 125% in experiment [5]; 105% in [6]. The growth in experiment [7] was 104%; in [8], 99.7%; in experiment [9], 105%; in [10] it was 104%; in experiment [11], 104%; in experiment [12] it was 87.4%. The growth is 115% in experiment [13]; 96.7% in experiment [14]; 100% in [15]; 98.2% in [16]; 101% in [17]; 93.9% in experiment [18]. In addition, the growth in experiment [19] was 98.9%; in experiment [20], 111%.
Regarding `O=C(O)c1ccc(-n2cc(/C=N/Nc3ccc(Cl)cc3)c(-c3ccc(F)c(F)c3)n2)cc1`, the growth in experiment [1] was 85.4%; in experiment [2], 7.69% (active); in experiment [3], 36%; in experiment [4] it was 93%; in [5], 108%; in experiment [6] it was 71.1%. For the same compound, the growth was 66.6% in [7]; 88.2% in experiment [8]; 99.4% in [9]; 57.5% in experiment [10]; 52.1% in experiment [11]; 93.4% in experiment [12]. In addition, the growth is 89.6% in [13]; 86.6% in experiment [14]; 81.1% in experiment [15]; 60.2% in experiment [16]; 72.3% in experiment [17]; 39.1% in experiment [18]. The growth in experiment [19] is 44.2%; in experiment [20], 73.6%.
As to `O=C(Nc1cccc(-n2ccc3c(NC(=O)c4ccccc4)ncnc32)c1)Nc1ccc(Cl)c(C(F)(F)F)c1`, the growth in [1] is 42.2%; in [2] it was 13.6%; in experiment [3] it was 46.5%; in [4], 42.3%; in experiment [5] it was 14.6%; in [6], 38.1%. Besides, the growth in experiment [7] is 14.2%; in experiment [8], 39.1%; in experiment [9], 36%; in [10], 28.1%; in experiment [11], 34.1%; in experiment [12], 26.6%. The growth in experiment [13] is 44.4%; in [14], 46.5%; in [15], 31.7%; in experiment [16] it was 22.7%; in experiment [17] it was 19%; in [18], 39.5%. The figures for the growth in experiment [19] and in experiment [20] were 24.7% and 49.4%, respectively.
For the compound `CC(C)CNCC(=O)Nc1ccc(Cc2ccc(NC(=O)CNCC(C)C)cc2)cc1`, the growth in experiment [1] is 58.3%; in [2] it was -27.7% (active); in experiment [3] it was -23% (active); in experiment [4] it was -0.499% (active); in experiment [5] it was 46.7%; in experiment [6] it was 59.7%. Also, the growth in [7] is 78.5%; in experiment [8] it was 77.8%; in [9], 62.6%; in experiment [10], 38.6%; in [11] it was 50.2%; in experiment [12] it was 15.8%. Further, the growth was 65.7% in experiment [13]; 72.6% in experiment [14]; 50.5% in [15]; 25.8% in [16]; 40.3% in experiment [17]; 64.6% in experiment [18]. The growth was 60.4% in [19] and 80.4% in [20].
`COc1cc(-c2nc3sc(C)cn3c2/C=C2\C(=O)Nc3ccccc32)c(Br)c(OC)c1OC`: the growth in experiment [1] was 46.9%; in experiment [2], 9.97% (active); in experiment [3], 26.3%; in experiment [4], 79.4%; in experiment [5], 13.4%; in [6], 54.1%. Further, the growth is 21.8% in experiment [7]; 11.8% in [8]; 79.4% in experiment [9]; 22.2% in [10]; 52.9% in [11]; 9.62% (active) in [12]. Moreover, the growth in experiment [13] is 18.2%; in [14], 40.4%; in experiment [15] it was 52.1%; in experiment [16] it was 26.5%; in [17] it was 10.4%; in [18], 52.8%. In addition, the results for the growth in [19] and in experiment [20] were 41.3% and 69.5%, respectively.
